# Screens: PubChem BioAssay, National Center for Advancing Translational Sciences (NCATS)
# Sfp PPTase inh = qHTS Assay for Inhibitors of Bacillus subtilis Sfp phosphopantetheinyl transferase (PPTase); 4'-phosphopantetheinyl transferase ffp (Bacillus subtilis), Q9F4F7; Biochemical Sfp PPTase activity, qHTS; Potency, µM, without a hit: largest response in the series, negative = inhibition, most hits filed as inhibitors; hit rate 3.5% among 310,000;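 note: the enzyme is Sfp with the accession as filed and its product quenches rhodamine fluorescence; potency is the fitted concentration of half-maximal effect; 0% = enzyme reaction without inhibitor and -100% = no enzyme wells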
#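 Buffer: 50 mM Hepes-Na pH 7.6, 10 mM MgCl2, 0.01% Nonidet P-40, 0.01% BSA. Enzyme 15 nM, pre-exposed to compound 15 min; substrates then added and fluorescence change tracked over 30 min.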
# PLK1 PBD inh = qHTS for Inhibitors of PLK1-PDB (polo-like kinase 1 - polo-box domain): Primary Screen | Plk1 PBD binding of FITC phosphopeptide, fluorescence polarization | Serine/threonine-protein kinase PLK1 (Homo sapiens), P53350 | hit rate 2.8% among 360,000 | Potency, µM, without a hit: max response, negative = inhibition, hits mostly inhibitors; note: potency is the fitted concentration of half-maximal effect; series mostly up to about 57 µM; nearly all actives have a fitted effect of over 65% in size
# Target sequence (P53350 whole entry, looked up, the tested form may be a part): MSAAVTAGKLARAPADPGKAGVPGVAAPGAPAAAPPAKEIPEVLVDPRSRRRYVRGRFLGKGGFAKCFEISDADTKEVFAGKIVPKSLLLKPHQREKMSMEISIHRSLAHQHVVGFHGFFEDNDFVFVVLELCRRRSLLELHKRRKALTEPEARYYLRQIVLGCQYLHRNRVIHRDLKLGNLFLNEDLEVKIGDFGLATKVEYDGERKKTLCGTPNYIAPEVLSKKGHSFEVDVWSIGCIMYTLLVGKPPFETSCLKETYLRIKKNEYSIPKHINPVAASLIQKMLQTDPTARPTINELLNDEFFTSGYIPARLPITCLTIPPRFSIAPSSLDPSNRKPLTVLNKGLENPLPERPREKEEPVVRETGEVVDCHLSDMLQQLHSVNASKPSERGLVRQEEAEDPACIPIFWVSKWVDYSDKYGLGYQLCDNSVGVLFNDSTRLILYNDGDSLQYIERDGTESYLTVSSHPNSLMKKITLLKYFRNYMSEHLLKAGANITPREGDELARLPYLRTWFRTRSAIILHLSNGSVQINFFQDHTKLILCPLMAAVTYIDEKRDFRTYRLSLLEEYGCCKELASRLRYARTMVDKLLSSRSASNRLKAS
# G9a block = qHTS Assay for Inhibitors of Histone Lysine Methyltransferase G9a | G9a H3K9 monomethylation, AlphaScreen, 2 h | Potency, µM (doses to about 102 µM), for the others: at the highest dose activity, negative = inhibition, actives largely listed as inhibitors | hit rate 8.8% among 350,000 | AID 504332, 2011; note: potency is the fitted concentration of half-maximal effect; nearly all actives have a fitted effect of over 75% in size
#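 Methyltransferase reactions run at room temperature for 2 h (20 nM enzyme, 500 nM biotin-H3K9 peptide, 20 uM SAM) after a 15 min compound preincubation; product detected by AlphaScreen beads and anti-H3K9me1 antibody.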
# MmCpn inh = Inhibitors of TCP-1 ring complex (TRiC) of Methanococcus maripaludis (MmCpn): qHTS. hit rate 0.031% among 330,000. purified Mm-Cpn ATPase, ADP Transcreener TR-FRET. Potency, µM (highest dose often 76.9 µM), inactives show at the highest dose activity, negative = inhibition, actives largely listed as inhibitors; note: potency is the fitted concentration of half-maximal effect; nearly all actives have a fitted effect of over 80% in size
#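 Inhibition of chaperonin ATP hydrolysis is measured as reduced ADP production, detected by competitive TR-FRET in which signal falls with ADP. Final enzyme 25 nM and ATP 10 uM, reacted 30 min at 37°C.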
# VDR inhibitor = Inhibitors of the vitamin D receptor (VDR): qHTS. Vitamin D3 receptor (Homo sapiens), P11473. VDR-SRC2-3 peptide fluorescence polarization, 2 h. Potency, µM, for the others: max response, negative = inhibition, actives largely listed as inhibitors. hit rate 0.93% among 400,000; note: potency is the fitted concentration of half-maximal effect
#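 The screen uses fluorescence polarization to detect compounds that interfere with recruitment of the SRC2-3 coactivator peptide to VDR; plates are read after 2 h at room temperature.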
# CCT modulator = High-Throughput Screening for Modulators of Cytosolic Chaperonin Activity; purified chaperonin ATPase assay, HTRF ADP detection, 30 min; activity change, % (test concentration not listed), hits read low; hit rate 0.3% among 360,000; AID 651819, 2012; in the data active = activity change below about -30%
#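 ATPase activity: ADP formed was measured by HTRF Transcreener (665/615 nm ratio) after 30 min at 37 deg C with 10 uM ATP. Compounds screened at one 76 uM concentration against 40 or 20 nM TRiC in Tris pH 7.4/KCl/MgCl2/DTT buffer.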
# Active calls of the source: *; ? = inconclusive; . = no result given; ! = not active in a repeat; [ ] = dose if it differs, or a comment. This is a sample that favours compounds with a hit; in the whole collection about 10% have one here. Unless noted, calls come from the whole dose curve; as a rule, active = well fitted curve in the direction sought with a large enough effect; inconclusive = small, poorly fitted or top-dose-only effect, or another doubt; inactive = no such curve, though single readings can be large; an effect the other way counts as inactive or inconclusive. Unless noted, % is set by controls: 0 for no effect and ±100 for the full control effect.
SMILES,Sfp PPTase inh,PLK1 PBD inh,G9a block,MmCpn inh,VDR inhibitor,CCT modulator
Cc1noc(C)c1-c1cncnc1NCc1cccnc1,56µM*,.,-49%[0.501 µM],.,-3%,.
CCN(CC)CCOC(=O)c1ccc(NC(=O)c2nn(C)c3c2COc2ccccc2-3)cc1,.,.,-38%[59 µM],.,9%,.
C[C@@H]1NC(=O)c2cc([N+](=O)[O-])cc(I)c2NCCCC[C@@H](C(N)=O)NC(=O)[C@H](CC(N)=O)NC1=O,?,-9%,32µM*,1%,-5%,0
O=C(COC(=O)c1cccnc1Cl)c1ccc(F)cc1,20%,-1%,5%,1%,12%,2
CCOC(=O)N1CCN(CC(O)COc2ccc(C)c(C)c2)CC1 (stereo not drawn),7%,-1%,27%[2.33 µM],-1%,-1%,0
Cc1cc2c3c(cccc3n1)C(=O)c1ccccc1-2,0%,.,.,.,-10%,.
O=C(C1=C(O)C(=O)N(CCN2CCOCC2)C1c1cccnc1)c1cc2ccccc2o1 (stereo not drawn),-2%,-12%,28µM*,-2%,-24%,1
COc1cccc2cc(C(=O)NCCN3CCOCC3)oc12,-7%,-14%,45µM*,?,4%,-2
COc1ccccc1OCC(=O)Nc1cccc(S(=O)(=O)NC2=NCCCCC2)c1,.,2%,-34%,2%,1%,1
CC1CCCN(C(=O)c2ccc(-c3ccccc3Cl)o2)C1 (stereo not drawn),.,1%,45µM*,-3%,5%,-1
CN1c2ccccc2-c2nc3ccccc3n2C1c1ccccn1 (stereo not drawn),?,-3%,50µM*,-1%,-15%,1
O=C(c1cccs1)N1CCN(C2CCCCC2)CC1,-1%,-7%,14µM*,1%,6%,-1
NC(=O)C1CCN(C(=O)Cc2ccsc2)CC1,6%,-3%,40µM*,-1%,18%,-2
N#Cc1cccc(NC(=O)CN2CCN(Cc3ccccc3)CC2)c1,17%,-5%,16%,3%,20%,0
O=S(=O)(Nc1ccc(O)c(Sc2nc3ccccc3s2)c1)c1cccc2ccccc12,10%,0%,45µM*,-2%,-29%,-2
COc1cccc(/C=C/C(=C2/C(=O)N(c3ccccc3)N=C2C)c2ccc(C)cc2)c1OC,-2%,-16%,1.1µM*,0%,-3%,-5
Cc1cc(C)cc(NC(=O)N2CCN(C)c3ncccc32)c1,.,.,7%[59 µM],.,3%,.
CC(C)CC(NC(=O)C(COC(C)(C)C)NC(=O)C(Cc1ccc(O)cc1)NC(=O)C(CO)NC(=O)C(Cc1c[nH]c2ccccc12)NC(=O)C(Cc1cnc[nH]1)NC(=O)C1CCC(=O)N1)C(=O)NC(CCCN=C(N)N)C(=O)N1CCCC1C(=O)NNC(N)=O (stereo not drawn),3%,.,-31%[12.7 µM],.,-1%,.
CCN1/C(=C/C=C/C=C/c2sc3ccccc3[n+]2CC)Sc2ccccc21,45µM*,.,28µM*,32µM*,?,.
COc1ccc(Oc2ncc3nc(-c4ccc(OC)cc4)c(=O)n(CCC#N)c3n2)cc1,20%,.,-3%[12.7 µM],.,0%,.
N#Cc1c(-c2cccnc2)cc(-c2ccccc2)nc1N,-1%,-19%,.,-2%,-4%,-4
COc1ccc(F)cc1S(=O)(=O)NCC(c1ccco1)S(=O)(=O)c1cccs1 (stereo not drawn),.,.,5%[59 µM],.,1%,.
CC1CCCN(c2ncnc3c2nc2n3CCCCC2)C1 (stereo not drawn),.,.,7%[59 µM],.,1%,.
O=C1CCCCCN1Cc1ccccc1,19%,30µM*,13%[59 µM],?,-16%,-3
O=[N+]([O-])c1ccc(OCCN2CCNCC2)cc1,?,2%,.,-3%,6%,-4
SMILES,Sfp PPTase inh,PLK1 PBD inh,G9a block,MmCpn inh,VDR inhibitor,CCT modulator
COc1ccc(-c2nn3c(=O)cc(CN4CCN(C(=O)Nc5cc(C)ccc5C)CC4)nc3s2)cc1,.,.,16%[59 µM],.,-1%,.
COc1cc(/C=C(\CC(=O)O)c2nc3ccccc3s2)cc(OC)c1O,35µM*,-25%,14µM*,-3%,-8%,2
CC(C)(C)OC(=O)N/N=C/c1cccn1-c1ccc([N+](=O)[O-])cc1,10%,-4%,8.9µM*,-3%,-4%,-1
Cc1cc(C)c2c(=O)c3c(oc2c1)C(=O)N(CCCOC(C)C)C3c1ccccc1F (stereo not drawn),.,.,0%[59 µM],.,1%,.
COc1ccc(S(=O)(=O)N(CCc2ccccc2)CC(=O)Nc2ccc(C)c(C)c2)cc1OC,.,.,-33%[59 µM],.,-6%,.
O=C(/C=C/c1ccccc1)c1ccc2c(c1)OCO2,-6%,-8%,34%,-5%,?,-1
COC(=O)c1ccccc1NC(=O)C1=CC(c2ccc(C)cc2)=NS(=O)(=O)N1C,.,.,13µM*,.,17%,.
COCCn1c(C)cc(C(=O)CSc2cc(C)c3ccc(OC)cc3n2)c1C,-18%,?,71µM*,-5%,6%,1
CCCCC(=O)NC(c1ccc(Cl)cc1)c1ccc2cccnc2c1O (stereo not drawn),.,27µM*,.,.,?,1
Cc1ccc(C)n1-c1cccc(C(=O)O)c1,-26%,.,4.5µM*,-9%,.,.
Cc1nc(SCC(=O)N2CCN(c3ccccc3)CC2)n[nH]1,-11%,?,40µM*,-1%,-3%,-2
O=C1NN(c2cccc(Br)c2)C(=O)/C1=C\c1ccc(O)cc1,-6%,24µM*,3.5µM*,1%,?,-1
COc1ccccc1CN(C)CC(=O)Nc1ccc(Cl)cc1C(F)(F)F,?,-3%,8.9µM*,-5%,-12%,2
COc1ccccc1CN(C)CC(=O)Nc1cccc2ccccc12,17%,6%,50µM*,0%,3%,-2
Cc1cc(C)c2nc(NNC(=O)c3ccc(S(=O)(=O)N4CCc5ccccc5C4)cc3)sc2c1,-2%,-1%,40µM*,-1%,7%,0
N#C/C(=C\c1ccc(C(=O)O)cc1)c1nc2sc3c(c2c(=O)[nH]1)CCCC3,-13%,?,40µM*,-2%,-5%,-1
Cc1nn(-c2ccccc2)c(C)c1NC(=O)COC(=O)c1ccccc1,.,3%,?,2%,-1%,0
CCOc1cc(C(=O)NCc2ccc3c(c2)CCN3C(=O)CC)cc(OCC)c1OCC,.,.,-5%[59 µM],.,4%,.
CCCCCOC(=O)CCN1C(=O)/C(=C2\SC(=S)N(CCC(=O)OCCCCC)C2=O)SC1=S,?,-15%,.,2%,-4%,-2
CC(C)[C@@H](CC(=O)N[C@@H]1CCNC[C@H]1C(=O)N[C@H](CC(=O)N[C@@H](CCC(=O)O)CC(=O)O)Cc1c[nH]c2ccccc12)NC(=O)C[C@H](Cc1ccccc1)NC(=O)[C@@H]1CNCC[C@H]1N,-19%,.,.,.,-1%,.
